SMILES strings stand for the structures. The panel holds about 83,000 compounds, 20% with a hit somewhere; the sample as a whole holds those more often.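 Each cell line was grown in a 96-well plate and treated with one concentration of compound for 48 hours. Values below 10 were considered active.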 Values without a mark were called inactive. Calls of active or inactive are those of the source.

The subject of this assay is CAKI-1 renal. Put plainly: NCI-60 one-dose screen, 48 h (100 = growth as untreated, 0 = no growth, -100 = all killed). The conditions noted are these: 10 µM unless noted. On the procedure:
Growth inhibition of the CAKI-1 human tumor cell line is measured as a screen for anti-cancer activity. Cells are grown in 96 well plates and exposed to the test compound for 48 hours. Compounds are tested at a single concentration, which is 10^-5 M for most compounds. The reported endpoint is percent growth (GI% or GIPRCNT), where numbers from 0 - 100% represent growth inhibition, and numbers from -100% - 0 represent cell death. For example, a value of 40 represents 60% growth inhibition. A value of 0 means no net growth occurred over the course of the experiment. A value of -40 indicates 40% of cells at the beginning of the experiment died by the end of the experiment. A value of -100 means all cells are dead at the end of the experiment.
NCI-60 Human Tumor Cell Lines Screen was performed using the standard one-dose NCI protocol, which is described in more detail at https://dtp.cancer.gov/discovery_development/nci-60/default.htm.
Compounds with GIPRCNT values below 10 were considered active. Activity score was based on GIPRCNT using the following formula: […]
Score is 0 for GIPRCNT values of 100 or above, 50 for GIPRCNT values of 0, and 100 for GIPRCNT values of -100.
As to `CC(=O)Nc1ccc(-c2cc3c(NCc4ccc(F)cc4)ncnc3s2)cc1`, the growth is 61.6%.
Regarding `CCOC(=O)Cc1csc2nc(-c3ccccc3)nn12`, the growth was 111%.
For `CCNCCNc1cc(C2CCCC2)c(C#N)c2nc3ccccc3n12` the value was 39.5%; for `CN(C)CCn1cc(-c2ccc3c(Nc4ccc(CC(=O)Nc5cccc(F)c5)cc4)ncnc3c2)cn1`, -15.8% [30 µM] (active).
For `CCCCN1CCN(c2ccc3nc(-c4ccc5nc(-c6cc(OC)c(OC)c(OC)c6)[nH]c5c4)[nH]c3c2)CC1` the value was 87.9%.
For `COc1ccc(-c2cc(-c3cc(OC)ccc3O)[nH]c(=O)c2C#N)cc1` the value was 77.6%; for `NS(=O)(=O)Oc1ccc(-c2sc3cc(O)ccc3c2C(=O)c2ccc(OCCN3CCCCC3)cc2)cc1`, 49.3%; for `C[N+](C)(C)CCOC(OCC[N+](C)(C)C)(c1ccccc1)c1ccccc1`, 101%.
On to `O=S(=O)(NCCNc1cc(-c2c(-c3cccc(O)c3)nc3sccn23)ccn1)c1ccc(Cl)cc1`, for which the growth was 36.1%.
With `CCOC(=O)c1ccc(-c2ccc3cc(OC)ccc3c2)nc1C` the figure was 114%; with `C/C(Cc1ccc(Cl)cc1)=C(/c1ccc(Cl)cc1)c1ccc(OCCN(C)C)cc1`, 54.6%.
For the compound `CCn1c(Sc2nnc(NC(=O)CCN3CCCC3)s2)nc2c1c(=O)n(C)c(=O)n2C`, the growth is 94.6%.
With `Cc1cnc(Nc2ccc(OCCN3CCCC3)cc2)nc1NCc1ccco1` the figure was 62.5%; with `COc1cc(/C=C2\C=C(c3ccccc3)N(CCc3ccccc3)C2=O)cc(OC)c1OC`, 80.1%; with `CCN(CC)CCCNC(=O)c1ccc(N)cc1O`, 106%.
With `Cc1csc(NC(=O)c2sc3nc(-c4cccs4)ccc3c2N)n1`, the growth was 102%.
For the compound `CN1CCC(=C2c3ccccc3C=Cc3ccccc32)CC1`, the growth was 95.5%.
With `CC/C=C/[C@@H]1C=C[C@@H]2CCC[C@H]2[C@@H]1CC[C@H](O)[C@H](C)N` the figure was -50.6% (active); with `O[C@H]1CO[C@H]2[C@@H]1OC[C@@H]2Oc1ccc(Nc2nc(Nc3ccc(F)c(Cl)c3)ncc2F)cc1Cl`, 93.5%; with `O=C1CCC(N2C(=O)c3cccc(NCCCC4CCN(CCNC(=O)c5cc6c(o5)C(=O)c5ccccc5C6=O)CC4)c3C2=O)C(=O)N1` (stereo not given), -26.4% (active).
For `O=C1Nc2ccccc2SC1C1SC(=S)N(Cc2ccccc2)C1=O` (stereo not given) the value was 78.2%.
For `O=C1NN(C(=O)c2ccc(O)cc2)C(c2ccccc2)=N/C1=C\c1cn(-c2ccccc2)nc1-c1ccccc1` the value was 98.6%; for `C[C@@H]1CC[C@@H]2[C@@H]1[C@H](OC(=O)/C=C/c1ccccc1)[C@]1(C3CCCCC3)C[C@@H](NC(=O)CO)[C@@]2(C)O1`, 91.7%.
Turning to `CC(C)CCC[C@@H](C)[C@H]1CCC2C3=CCn4c(=O)ccc(=O)n4C3CC[C@@]21C` (stereo not given in full), the growth is -91.6% (active).
For `Nc1c(C(=O)Nc2ccccc2)sc2nc3c(cc12)CCCCCC3` the value was 42%; for `Cn1nnnc1-c1ccc(N)cc1`, 93.2%; for `C=C1C(=O)O[C@H]2[C@H]1CC/C(COC(=O)/C=C\C(=O)NCc1ccc(Cn3c(=O)sn(CCCC)c3=O)cc1)=C\CC[C@@]1(C)O[C@@H]21`, -78.8% (active).
`Clc1ccc(-c2nnc(Cn3ccnc3)o2)cc1`: the growth is 82.3%.
For `COc1ccc(/C=C(\C#N)n2nnc3ccccc32)cc1` the value was 25%.
For `CO[C@H]1/C=C/O[C@@]2(C)Oc3c(C)c(O)c4c(c3C2=O)C(=O)C(/C=N/N(c2ccccc2)c2ccccc2)=C(NC(=O)/C(C)=C\C=C\[C@H](C)[C@H](O)[C@@H](C)[C@@H](O)[C@@H](C)[C@H](OC(C)=O)[C@@H]1C)C4=O` the value was -4.42% (active); for `C=C(C)[C@@H]1CC[C@]2(CN)CC[C@]3(C)[C@H](CC[C@@H]4[C@@]5(C)CCC(N)[C@@](C)(CO)[C@@H]5CC[C@]43C)[C@@H]12` (stereo not given in full), -15.7% (active).
For `N=C(N)c1ccc(-c2ccc(-c3ccc(Cl)cc3Cl)o2)cc1` the value was 17.3%; for `NC(=O)c1c(NC(=O)c2ccc(C(F)(F)F)cc2Cl)sc2c1CCC(=O)C2`, -82.2% (active).
For `O=c1[nH]c(NCc2nnnn2-c2ccc(Br)cc2)nc2sc3c(c12)CCCC3`, the growth is 89.6%.
For `CCOC(=O)c1sc(-c2ccc(OS(=O)(=O)c3ccc(C(C)(C)C)cc3)c(C=O)c2)nc1C` the value was 20.5%; for `COc1ccc(-c2nc3ccccn3c2/C=C/C(=O)c2cc(OC)c(OC)c(OC)c2)cc1`, 59.1%; for `COc1cc2c(c(OC)c1OC)C(=O)/C(=C/c1cc(C)c(O)c(C)c1)S2`, 26.3%.
As for `COc1ccc(/C=C2\COc3ccc(O)c(O)c3C2=O)c(OC)c1`, the growth is 36.6%.
In the case of `CN(C)CCCCNc1ccc(NCCCCN(C)C)c2c1C(=O)c1c(O)ccc(O)c1C2=O`, the growth is -91.7% (active).
With `CCCCCCCC/C=C\CCCCCCCC(=O)Oc1cccc2cccnc12` the figure was -0.06% (active).

Values taken from PubChem BioAssay (NCI).
